Molecules are shown by their SMILES. About 83,000 compounds went through this panel and 20% of them were active in at least one assay; those are over-represented in the sample as a whole.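 Assay: single dose, 48 h. Readout: percent growth (0 = no net growth; negative = cell death). Active: <10.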 Active and inactive are the calls of the source.

The experiment deals with SNB-75 CNS. As to the kind of experiment: NCI-60 one-dose screen, 48 h (100 = growth as untreated, 0 = no growth, -100 = all killed). The settings on record: 10 µM unless noted.
As for `Clc1ccccc1/C=C/c1nn2c(-c3ccncc3)nnc2s1`, the growth is 105% (inactive).

For `COc1ccc(/C=N/Nc2nc(Nc3ccccc3)nc(Nc3ccc(S(N)(=O)=O)cc3)n2)cc1`, the growth was 81.9% (inactive).

Take `CS(=O)c1nccc(-c2c(-c3ccc(F)c(OCc4ccccc4)c3)nc3sccn23)n1` (stereo not drawn): the growth is 95.4% (inactive).

For the compound `COc1ccc(-c2cc(-c3cccc4ccccc34)n3c(n2)nc2ccccc23)cc1`, the growth is 35.5% (inactive).

With `COc1ccc2c(c1)c(-c1nn3c(=O)cc(-c4ccccc4)nc3s1)cn2C`, the growth was 14.9% (inactive).

Take `CC1(C)CC[C@]2(C(=O)N3CCCNCC3)CC[C@]3(C)C(=CC[C@@H]4[C@@]5(C)CCC(=O)C(C)(C)[C@@H]5CC[C@]43C)[C@H]2C1`: the growth was 124% (inactive).

For the compound `CCOC(=O)C1=C(C)Nc2nnc(Nc3ccccc3)n2C1c1ccccc1` (stereo not drawn), the growth was 70.5% (inactive).

In the case of `Cc1nc(-c2cc3ccccc3c(N3CCN(C)CC3)n2)cs1`, the growth was 76.2% (inactive).

With `Nc1n[nH]c2cccc(C#Cc3cccc(NC(=O)c4cccc(OC(F)(F)F)c4)c3)c12`, the growth is 47.7% (inactive).

Turning to `COc1c([C@@H](CC(C)C)OC(C)=O)ccc2c1C(=O)OCc1cc(C)cc(O)c1O2`, the growth was 50.6% (inactive).

In the case of `O=C1CSC(=O)N1Cc1cc2ccccc2nc1Cl`, the growth is 84.7% (inactive).

On to `O=C1Nc2ccc(Cl)cc2/C1=C/c1ccc(OCc2ccc(Br)cc2F)cc1`, for which the growth was 100% (inactive).

Take `COc1cc2oc(-c3cccc(NC(=O)c4cc(NC(=O)[C@H](C)N)ccc4Cl)c3)cc(=O)c2c(OC)c1OC`: the growth is 96.1% (inactive).

Regarding `COc1cc2oc(-c3cccc(NC(=O)c4cc(NC(=O)[C@H](C)NC(=O)OC(C)(C)C)ccc4C)c3)cc(=O)c2c(OC)c1OC`, the growth was 102% (inactive).

Take `C/C(=C(/C)C1CC1CCN(C(=O)c1ccc([N+](=O)[O-])cc1)S(=O)(=O)c1ccc(C)cc1)C1CCCCC1` (stereo not drawn): the growth was 106% (inactive).

As for `CN1CCN(c2nc(-c3cnc4ccccc4n3)cc3ccccc23)CC1`, the growth is 72.7% (inactive).

As for `CCNC(=O)Oc1ccc(/C(=C(/C)c2ccccc2)c2ccc(OCCN3CCCC3)cc2)cc1`, the growth was 79.4% (inactive).

For the compound `O=C(CSc1nnc(-c2cccs2)n1-c1ccccc1)Nc1ccc(F)cc1`, the growth is 104% (inactive).

Take `NS(=O)(=O)Oc1ccc2nc(Nc3ccc(F)c(F)c3)ccc2c1`: the growth was 81.3% (inactive).

As for `C#C[C@]1(O)CC[C@H]2[C@@H]3CC=C4c5sc(Nc6cccc(C)n6)nc5CC[C@]4(C)[C@H]3CC[C@@]21C`, the growth was -23.9% (active).

Regarding `COc1ccc([C@H]2[C@H](O)C(=O)N2c2cc(OC)c(OC)c(OC)c2)cc1O`, the growth is 45.3% (inactive).

For `COc1cc(-c2nc(SCc3ccc(C)cc3)[nH]c(=O)c2C#N)ccc1OCc1ccccc1`, the growth is 96.6% (inactive).

With `CCOC(=O)Nc1cccc(-n2cnc3cc(-c4ccc(O)cc4)ccc32)c1`, the growth is 3.54% (active).

Regarding `COc1cc(O)c2c(c1)[C@H]1O[C@@H]1C[C@H](O)[C@H](O)C(=O)/C=C\C[C@H](C)OC2=O`, the growth was 87.1% (inactive).

Consider `CN1CCN(c2ccc(C(=O)/C=C/c3ccc(Cl)c(C(F)(F)F)c3)cc2)CC1`, for which the growth was 65.3% (inactive).

In the case of `Cc1ccccc1NC1CC(=O)N(c2ccc(Cl)cc2Cl)C1=O` (stereo not drawn), the growth is 90.9% (inactive).

On to `C/C(=C(/c1ccc(O)cc1)c1ccc(OCCN(C)C)cc1)c1ccc(Cl)cc1`, for which the growth was 63.8% (inactive).

Consider `C=CCn1c(SCC(=O)Nc2cccc(C(=O)/C=C/c3ccc(Cl)cc3)c2)nc2ccccc2c1=O`, for which the growth was 72.2% (inactive).

For the compound `Cc1nn(-c2ccc(Br)cc2)c2nc(CCl)[nH]c(=O)c12`, the growth was 99.7% (inactive).

Consider `Cc1cc2nc(C(Cl)Cl)nc(-c3ccco3)n2n1`, for which the growth was 94.5% (inactive).

As for `C=CCn1c(SCC(=O)c2ccc(OC)cc2)nnc1-c1ccc(OC)cc1`, the growth was 108% (inactive).

As for `ClC(Cl)c1nc(-c2cccs2)n2nc(-c3ccccc3)cc2n1`, the growth was 48% (inactive).

Turning to `COc1cc2c3c(n(CCCNC4CCCCC4)c(=O)c2cc1OC)-c1cc2c(cc1C3=O)OCO2`, the growth was 80.6% (inactive).

As to `C#CCOc1ccc(/C=N/Nc2nc(-c3cc(Cl)ccc3Cl)cs2)cc1`, the growth was 77.3% (inactive).

Take `CS(=O)(=O)c1ccc2c(c1)c1c(n2S(=O)(=O)c2ccc(Cl)cc2)CCCC1`: the growth was -1.4% (active).

In the case of `CC(=O)NC(C)(C)C(=O)N1CCC[C@H]1C(=O)NC(C)(C)C(=O)N[C@@H](C)C(=O)NC(C)(C)C(=O)NC(C)(C)C(=O)N[C@@H](CCC(N)=O)C(=O)NC(C)(C)C(=O)N[C@H](C(=O)NC(C)(C)C(=O)NCC(=O)N[C@@H](CC(C)C)C(=O)NC(C)(C)C(=O)N1CCC[C@H]1C(=O)N[C@H](C(=O)NC(C)(C)C(=O)NC(C)(C)C(=O)N[C@@H](CCC(N)=O)C(=O)N[C@@H](CCC(N)=O)C(=O)N[C@H](CO)Cc1ccccc1)C(C)C)C(C)C`, the growth is 18.6% [4.25 µM] (inactive).

For `Cc1cn(-c2cc(NC(=O)c3cncc(C#Cc4cnc5ccc(O[C@@H]6CCOC6)nn45)c3)cc(C(F)(F)F)c2)cn1`, the growth is -63.3% (active).

As for `O=C(O)CNS(=O)(=O)c1ccc(Oc2ccc(S(=O)(=O)NCC(=O)O)cc2)cc1`, the growth is 66.6% (inactive).

The record behind these values is PubChem BioAssay (NCI).
